Rv3671c inh – Rv3671c (M. tuberculosis) protease inhibition; inhibition, % at 5.96 µM; AID 2606; actives 0.048% (n = 320,000); in the data active = inhibition above about 38%;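 note: extracellular domain of Rv3671c used as enzyme; 0% = enzyme with DMSO and 100% = no enzyme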
Mtb FBA inh – inhibits M. tuberculosis FBA enzyme | purified M. tuberculosis FBA, fluorescence read-out | inhibition, % at 1 µM | actives 2.3% (n = 360,000);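 note: 0% = vehicle and 100% = reference inhibitor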
Target sequence (P9WQA3 whole entry, looked up): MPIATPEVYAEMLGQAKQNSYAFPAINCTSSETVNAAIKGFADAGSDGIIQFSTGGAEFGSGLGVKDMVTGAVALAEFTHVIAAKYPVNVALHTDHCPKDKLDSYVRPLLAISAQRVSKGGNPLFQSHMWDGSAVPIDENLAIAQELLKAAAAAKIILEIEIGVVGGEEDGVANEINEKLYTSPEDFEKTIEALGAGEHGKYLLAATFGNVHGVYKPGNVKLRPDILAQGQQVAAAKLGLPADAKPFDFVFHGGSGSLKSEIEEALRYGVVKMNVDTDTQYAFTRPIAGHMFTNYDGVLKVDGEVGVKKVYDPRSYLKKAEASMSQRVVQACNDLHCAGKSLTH
UGM FP inh – Mtb UDP-galactopyranose mutase inhibition; actives 0.06% (n = 320,000); P9WIQ1; inhibition, % at 10 µM; AID 504406; purified UGM, fluorescence polarization probe displacement; in the data active = inhibition above about 10%, passing the limit was not always enough
GDH-TPI counter-1 – counter-screen for M. tuberculosis FBA inhibitors: GDH-TPI coupled enzymes. actives 1.2% (n = 360,000). AID 588335. GDH-TPI coupled enzyme counterscreen, NADH absorbance. inhibition, % at 4.8 µM; in the data active = inhibition above about 30%;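 note: 0% = DMSO wells and 100% = wells lacking the enzyme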
Mtb FBA inh conf – Mtb FBA inhibition, confirmed. purified M. tuberculosis FBA, fluorescence read-out. actives 78% (n = 5,600). inhibition, % at 1 µM. shares compounds with Mtb FBA inh;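 note: 0% = vehicle wells and 100% = reference inhibitor wells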
GDH-TPI counter-2 – counter-screen for M. tuberculosis FBA inhibitors: GDH-TPI coupled enzyme inhibition | shares compounds with Mtb FBA inh | AID 652141 | actives 81% (n = 5,600) | inhibition, % at 1 µM | GDH-TPI coupled enzyme counterscreen, fluorescence; in the data active = inhibition above about 10%
* marks the source's active call; other numbers are inactive results; . = no result given; + = active, no number. Rows were chosen to be rich in hits. Some 3.5% of all compounds tested hit in one or more screens of this group. Cut-off read from the data, not from the text of the source, unless noted: active = inhibition above about 27%; inactive = the rest.

SMILES	Rv3671c inh	Mtb FBA inh	UGM FP inh	GDH-TPI counter-1	Mtb FBA inh conf	GDH-TPI counter-2
O=CN(Cc1nc2ccccc2[nH]1)c1ccc(C(=O)O)cc1	.	-0.1	.	0.4	.	.
O=C(NN=Cc1ccc(N(CCCl)CCCl)cc1)c1cccc([N+](=O)[O-])c1	.	-1.5	.	28.9	.	.
O=C1c2cccc3cc([N+](=O)[O-])cc(c23)C(=O)N1CCN1CCCC1	.	-0.1	.	10.0	.	.
Cc1ccc2nc(NC(=O)COC(=O)c3ccco3)sc2c1	-12.2	1.5	-0.9	-9.1	.	.
CCC1CCCCN1S(=O)(=O)c1ccc(NC(=O)C2CC(=O)N(C(C)(C)C)C2)cc1 (stereo unspecified)	.	-0.7	.	10.9	.	.
O=c1[nH]c2cc3c(cc2cc1CN(Cc1cccs1)Cc1nnnn1Cc1ccco1)OCCO3	-24.4	35.1*	0.9	23.5	83.6*	77.6*
COCCCNc1nc(N)c([N+](=O)[O-])c(NCc2ccccc2)n1	-9.8	-3.6	0.2	15.1	.	.
CCOC(=O)c1c(N)c2cc([N+](=O)[O-])ccc2n1C	-3.4	1.7	4.1	5.4	.	.
CCOc1ccc(CCNC(=O)CCc2nnc3ccc(N4CCCCC4)nn23)cc1OCC	3.4	0.5	2.3	4.0	.	.
C=C(C)CNC(=S)N/N=C/c1ccc(N2CCOCC2)cc1	-3.8	53.3*	-3.1	41.7*	52.8*	51.9*
N#Cc1cc2cc3c(cc2nc1N1CCCCC1)OCCO3	-2.8	47.5*	-1.4	13.0	55.3*	41.9*
CCOc1ccc(/C=N/NC(=S)NC2CC3CCC2C3)cc1 (stereo unspecified)	1.6	30.6*	-3.9	0.8	-2.9	-3.7
Cc1nc2nc(Cc3ccccc3)[nH]n2c(=O)c1Cl	-0.9	29.4*	3.1	-6.6	49.4*	50.0*
COc1ccc2cc3cc(C(=O)Nc4ccc5c(c4)OCO5)oc3nc2c1	0.1	-1.8	-1.5	8.9	.	.
Cc1ccc(C=Nc2ccccc2C(N)=O)cc1	0.4	65.0*	1.4	0.7	83.0*	74.3*
O=C(NCc1ccccc1Cl)C1=CC=CN2CCS(=O)(=O)N=C12	-3.4	35.8*	-0.2	11.0	+	+
CCN(CC)c1ccc(/C=N/N2C(=O)c3ccccc3C2=O)cc1	-14.2	1.8	1.4	23.9	.	.
Cc1cc(OC(=O)c2cccs2)c2c3c(c(=O)oc2c1)CCCC3	-1.7	5.0	-2.1	4.2	.	.
COc1ccccc1/C=N/Nc1nc(C)cc(=O)[nH]1	.	-0.5	.	25.9	.	.
Cn1c(=O)c2cc(NC(=O)CCc3ccc4c(c3)OCO4)ccc2n1Cc1ccc(F)cc1	.	85.1*	.	5.4	47.7*	21.0*
COc1ccc(N2CCN(C(CNC(=O)C(C)C)c3ccc4c(c3)OCO4)CC2)cc1 (stereo unspecified)	-7.5	2.4	0.1	3.5	.	.
Cc1cc2oc(=O)c3c(c2cc1OC(=O)c1ccco1)CCCC3	7.0	4.1	-5.6	13.7	.	.
Cc1cc(C)nc(Sc2ncnc3sc4c(c23)CCC4)n1	2.5	48.5*	-1.4	4.6	1.8	1.3
CCc1c(C)c(C#N)c2[nH]c3ccccc3n2c1=S	-18.8	29.5*	3.8	11.2	64.5*	59.8*
COc1ccc(CCC(=O)NCCNC(=O)CCc2ccc(OC)cc2)cc1	-1.2	1.9	-1.2	6.8	.	.
SMILES	Rv3671c inh	Mtb FBA inh	UGM FP inh	GDH-TPI counter-1	Mtb FBA inh conf	GDH-TPI counter-2
COc1cccc(/C=N/NC(=O)CSCC(=O)Nc2ccccc2)c1O	-7.6	0.2	1.6	6.7	.	.
O=c1oc2ccc3ccccc3c2cc1-c1nnc(-c2ccccc2)o1	6.9	50.9*	-2.3	1.3	39.3*	32.3*
COc1ccc2[nH]c(C(=O)NCc3ccc4c(c3)OCO4)cc2c1	-6.0	38.8*	-0.7	10.7	4.5	-1.9
Cc1ccc(-c2cc(-c3ccccc3)c(C#N)c(N)n2)o1	-2.0	28.5*	0.0	8.9	148.4*	125.3*
Cc1c(C)c2ccc(OC(C)C(=O)NCc3ccccn3)cc2oc1=O (stereo unspecified)	-2.0	86.6*	-1.6	11.8	154.5*	121.2*
COc1ccc(-c2c(NC(=O)C(C)C)n(C)c3ccccc3c2=O)cc1	10.2	36.7*	-0.3	16.3	+	+
CN1CCN(C(=S)c2ccc(-c3cccc([N+](=O)[O-])c3)o2)CC1	6.3	-3.3	0.7	14.3	.	.
Cc1cc(N2CCC(C)CC2)nc2ccc(N3C(=O)CCC3=O)cc12	1.1	58.7*	2.8	10.4	98.4*	79.5*
CCCCn1c(N)c(N(CC(C)C)C(=O)COC(=O)C2(c3ccccc3)CC2)c(=O)[nH]c1=O	6.1	-2.7	-1.5	4.6	.	.
COc1cc(CCC(=O)NCc2ccc(F)cc2)cc(OC)c1OC	9.3	33.4*	0.5	1.9	53.8*	47.0*
CCOC(=O)c1cn2nc(Oc3ccc(C(=O)OC)cc3)ccc2n1	-1.7	99.9*	3.3	10.2	+	+
O=C(CN1CCN(S(=O)(=O)c2ccc(Br)cc2)CC1)N/N=C/c1cccnc1	2.1	-1.6	-0.6	2.6	.	.
CCOC(=O)C1(Cc2ccccc2C)CCCN(C(=O)c2ccc(OC)o2)C1 (stereo unspecified)	-3.9	0.1	1.9	-2.4	.	.
Fc1ccc2nc(Nc3nc4c(F)cccc4s3)sc2c1	-111.5	35.2*	2.6	16.4	0.5	-3.2
Cc1cc(-c2nc3ncccc3o2)ccc1NC(=S)NC(=O)C(C)C	-9.8	4.5	-4.5	11.2	.	.
COc1ccc(CNc2nc3ccccc3n2C)c(OC)c1	3.8	-3.5	4.1	-2.5	.	.
COc1ccc2oc(C(=O)NC3CCCCC3)c(C)c2c1	-2.3	27.9*	-2.5	7.4	41.1*	27.4*
C[C@@H](CO)NC(=O)c1ccc2c3n(nc2c1)-c1ccccc1CO3	-3.9	22.4	2.5	16.6	.	.
Cc1cccc(NC(=S)NC(NC(=O)c2ccco2)C(Cl)(Cl)Cl)c1 (stereo unspecified)	-3.1	73.9*	-1.6	16.6	89.1*	95.2*
COc1ccc(CN(CC(=O)NCc2ccc(F)cc2)C(=O)CCC(=O)Nc2ccccn2)cc1	-2.5	0.7	-4.5	-1.1	.	.
Nc1nc2n(n1)C(c1cccs1)CC(c1ccc(F)cc1)N2 (stereo unspecified)	-5.4	13.0	0.3	0.3	.	.
COc1ccc(CCNc2c3ccccc3nc3ccccc23)cc1OC	3.1	54.7*	-1.1	21.4	+	+
CCOC(=O)N1CCC(N2Cc3cccc(C(=O)Nc4ccc(N(CC)CC)cc4C)c3C2=O)CC1	9.2	2.3	0.8	1.5	.	.
Cc1ccc(Cc2c(C)c(C#N)c3[nH]c4ccccc4n3c2=O)cc1	13.2	47.8*	-0.6	-5.3	95.5*	64.6*
CN(C)S(=O)(=O)c1cccc(NC(=O)c2cc3c(=O)n4ccccc4nc3s2)c1	1.2	4.5	-2.5	9.6	.	.
Cc1ccc(C2C=C(c3ccccc3OC(F)F)Nc3ncnn32)cc1 (stereo unspecified)	-9.0	31.9*	0.0	13.3	70.0*	68.4*
CCN(CC)CCCNC(=O)CCc1c(C)n(CC)c2cc(-c3ccccc3OC)nn2c1=O	-4.5	65.0*	2.4	-6.6	195.4*	118.2*

Compound activity from PubChem BioAssay.
